Source: PubChem
Shown are actives, neighbours in structure and some others; about 19% of the full set was active somewhere.
HT1080-NT tox – kills 2HG-producing HT-1080-NT fibrosarcoma cells | HT-1080-NT fibrosarcoma viability, CellTiter-Glo ATP luminescence, 48 h | Potency, µM (top dose mostly 46.1 µM), without a hit: at the highest dose activity, negative = less viability, hits mostly cytotoxic | 360,000 tested, 1.6% active | AID 686970;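 further: NT is the 2HG producing partner of a matched IDH1 knockdown line; potency means the concentration at half of the fitted maximal effect; 0% = DMSO-treated cells and -100% = media-only wells without cells; nearly all actives have a fitted effect of over 55% in size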
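Viability by CellTiter-Glo luminescence after 48 h compound exposure at 37C of HT-1080-NT cells (750/well, RPMI, 5% FBS). % activity scaled between DMSO wells and medium-only wells, then curve-fitted and categorized by curve class.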
HT1080 IDH1KD tx – kills HT-1080 cells with IDH1 knockdown | HT-1080 IDH1 knockdown viability, ATP luminescence, 48 h | 360,000 tested, 2% active | Potency, µM (doses to about 46.1 µM), for inactives: at the top dose activity, negative = toxicity, hits mostly cytotoxic | AID 686971;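 further: potency means the concentration at half of the fitted maximal effect; 0% = DMSO wells and -100% = cell-free medium wells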
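In this qHTS, HT-1080 cells depleted of IDH1 are exposed for 48 h at 37 °C to compound titrations. Toxicity is scored from CellTiter-Glo luminescence, with DMSO as full viability and medium alone as none.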
DT40 TDP1 CPT – growth inhibition of DT40 Tdp1-/-;hTDP1 cells with camptothecin (screen for TDP1 inhibitors) | 420,000 tested, 12% active | Potency, µM (series often up to 46.2 µM), for the others: at the highest dose activity change, negative = growth inhibition, most hits filed as inhibitors | AID 686979 | chicken DT40 Tdp1-/-;hTDP1 cells + 20 nM CPT, ATP luminescence, 48 h; further: potency means the concentration at half of the fitted maximal effect; nearly all actives have a fitted effect of over 55% in size
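Cell growth measured by CellTiter-Glo luminescence after a minimum 48 h, 37 C compound exposure with 20 nM CPT in Tdp1-knockout DT40 cells stably expressing hTDP1, seeded 400/well; qHTS titration format.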
IL1B secr inh – inflammasome signaling inhibition, IL-1 beta readout | THP-1 LPS/ATP IL-1B secretion, AlphaLISA, 16 h; stronger effect = lower value | 360,000 tested, 4.7% active | activity change, % at 57.5 µM | AID 743279; in the data active means activity change below about -50%; inconclusive means mostly about -30% to -49%
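Secreted IL-1B measured by AlphaLISA bead assay after 16 h compound exposure of THP-1 cells; compounds (final up to 57.5 uM) added 1 h before LPS (250 ng/mL) and ATP (1.25 mM) stimulation; lower signal means less secretion.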
DT40 TDP1 no CPT – qHTS for Inhibitors of human tyrosyl-DNA phosphodiesterase 1 (TDP1): qHTS in cells in absence of CPT | DT40 Tdp1-/- hTDP1 cells, no CPT, ATP luminescence, 48 h | Potency, µM (series often up to 46.2 µM), without a hit: at the top dose activity change, negative = growth inhibition, hits mostly inhibitors | 420,000 tested, 15% active | AID 686978, 2013; further: potency means the concentration at half of the fitted maximal effect; nearly all actives have a fitted effect of over 55% in size
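DT40 Tdp1-/-;hTDP1 cells, no CPT (DMSO vehicle only), 400 cells/well; compounds pin-transferred; ≥48 hr, 37 °C; CellTiter-Glo 30 min RT dark, luminescence read.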
Active calls of the source: *; ? = inconclusive; . = not tested or not shown. Unless noted, the call rests on the fitted dose curve; in most records, active means well fitted curve in the direction sought with a large enough effect; inconclusive means small, poorly fitted or top-dose-only effect, or another doubt; inactive means no such curve, though single readings can be large; an effect the other way counts as inactive or inconclusive. Unless noted, on the % scale 0 is the no-effect control and ±100 the full control effect.

SMILES	HT1080-NT tox	HT1080 IDH1KD tx	DT40 TDP1 CPT	IL1B secr inh	DT40 TDP1 no CPT
Nc1c(C(=O)NCc2ccc(F)cc2)c2nc3ccccc3nc2n1CCCN1CCOCC1	?	?	?	-10	18µM*
COc1ccc(NC(=S)NC(NC(=O)/C=C/c2ccccc2)C(Cl)(Cl)Cl)cc1 (stereo unspecified)	?	?	?	-4	18µM*
CC1=CC2=NC(=O)/C(=C/c3cccn3Cc3ccccc3)C(=N)N2O1	?	?	19%	26	?
COc1ccc(CNC(=O)CN(Cc2ccc(OC)cc2)C(=O)CCC(=O)Nc2ccccn2)cc1	2%	-10%	-16%	17	-12%
CCOC(=O)[C@H]1[C@H]2COc3ccc(Cl)cc3[C@@H]2N2C(=O)CN(Cc3ccccc3)C(=O)[C@@]12C	0%	0%	?	-8	21µM*
COc1ccc(NC(=O)c2cc([N+](=O)[O-])ccc2O)cc1	21µM*	?	8.2µM*	3	5.8µM*
O=C(NCCc1nnc2n1CCN(Cc1cc3ccccc3o1)CC2)c1ccoc1	.	.	-14%	.	-14%
CCOC(=O)c1c(S(=O)(=O)NC2CCN(C(=O)OCC)CC2)c(C)n(C)c1C	0%	-1%	-16%	1	?
CC(NC(=O)CN1C(=O)COc2ccc(Cl)cc21)c1ccccc1 (stereo unspecified)	.	.	-1%	.	-18%
Cc1cc(C(=O)CSc2nnc(-c3ccco3)o2)c(C)n1-c1ccc2c(c1)OCCO2	-4%	-21%	?	15	21µM*
CC(=O)c1cccc(Nc2nc(-c3ccccc3Cl)nc3ccccc23)c1	.	.	15µM*	.	10µM*
Cc1ccc([C@@H]2[C@@H]3C(=O)N(c4ccccc4)C(=O)[C@@H]3[C@]3(C)C(=O)N(Cc4ccc(-c5ccccc5)cc4)CC(=O)N23)o1	-6%	-10%	18µM*	7	?
Cc1ccc2c(C)nc(/N=C(\N)NC(=O)N3c4ccccc4Sc4ccccc43)nc2c1	0%	-2%	?	-15	21µM*
CCCCC[C@@H](C)N1C[C@H](COCc2ccccc2)Oc2cc(N3CC[C@@H](O)C3)ccc2S1(=O)=O	?	?	?	-13	21µM*
CCO[C@@H]1OC(C(=O)N2CCN(C)CC2)=C[C@H](c2ccc(C(F)(F)F)cc2)[C@H]1CCCO	0%	0%	-23%	12	-10%
O=C(NC1CCCCCCC1)C1CCN(c2nc3ccccc3o2)CC1	?	-30%	?	-19	16µM*
Cc1ccccc1Cn1cc(NS(=O)(=O)c2cn(C)nc2C)cn1	20%	25%	-8%	10	6%
CCCCC1=CC2=C(c3ccco3)C(=O)C(C)(OC(=O)c3ccc(OC)cc3)C(=O)C2=CN1c1ccccc1 (stereo unspecified)	2%	-1%	23µM*	10	?
COc1cc(OC)cc(C(=O)NCCN2CCOCC2)c1	-1%	0%	?	-19	-6%
O=C(Nc1nnc(-c2ccccc2)o1)C1CCCCC1	-9%	-10%	?	17	?
COc1cccc(CC2(CO)CCN(C(=O)NCCc3ccccc3)CC2)c1	5%	1%	-10%	-12	-9%
COc1ccc(C)cc1NC(=O)Nc1ccc(C(=O)N2CCCC2)cc1	?	?	26µM*	?	?
O=C(CSc1nc(-c2ccc(F)cc2)cs1)NCC1CCCO1 (stereo unspecified)	2%	-3%	-27%	-13	21µM*
CCOc1ccc(NC(=O)Nc2ccc(Br)cn2)cc1	19%	6%	6%	-14	?
CC(Sc1ccccc1)C(=O)NCC1COc2ccccc2O1 (stereo unspecified)	-7%	1%	-6%	-7	-13%
SMILES	HT1080-NT tox	HT1080 IDH1KD tx	DT40 TDP1 CPT	IL1B secr inh	DT40 TDP1 no CPT
O=C(CNCc1ccc(Cl)cc1)Nc1ccc(C(=O)N2CCCCC2)cc1	-4%	-14%	-17%	-12	-27%
Cc1ccc(C)c(N2CCN(c3ccc4cc(S(=O)(=O)N5CCCCC5)ccc4n3)CC2)c1	-5%	13%	?	26	?
Cn1c(NC(=O)c2ccccc2F)c(-c2cccs2)c(=O)c2ccccc21	-1%	-16%	?	-26	-13%
COC(=O)C1=C(C)N(c2cc(Cl)cc(Cl)c2)C(=O)C1	21µM*	?	7.3µM*	-27	8.2µM*
COC(=O)c1ccc(C(C(=O)NC2CCCCC2)N(CCc2ccccc2)C(=O)Cc2cccs2)cc1 (stereo unspecified)	8%	21%	5.2µM*	19	6.5µM*
COc1cc(OC)cc(C(=O)NCCCCNC(=O)c2cc(OC)cc(OC)c2)c1	0%	1%	2%	.	-19%
O=C(COC(=O)c1ccc(NS(=O)(=O)c2cccs2)cc1O)NCc1ccccc1	2.6µM*	3.7µM*	4.6µM*	40	3.3µM*
CCOC(=O)c1c(-c2ccccc2Cl)cn2ccccc12	-5%	-2%	?	13	?
COc1ccc(Cn2ccc3nc(C)c(C(=O)NCc4ccc(C)cc4)cc3c2=O)cc1	.	.	26µM*	.	?
CC(C)c1ccc(NC(=O)CSc2nc3ccccc3nc2Cc2ccccc2)cc1	.	.	?	.	-24%
CN(C)c1ccc(NC(=O)Nc2cccc(Cl)c2)cc1	?	-10%	-15%	?	?
CCSc1nc2cc(OC)c(OC)cc2c(=O)n1CC	-26%	?	?	?	?
Cc1cc([N+](=O)[O-])ccc1NCc1ccc2ccccc2c1	-25%	-9%	?	0	18µM*
Cn1nc([N+](=O)[O-])nc1Sc1nnnn1-c1cccc(C(=O)O)c1	16%	21%	2%	-9	8%
CCCCCCCOC(=O)C1=C(C)Nc2ncnn2C1c1cccs1 (stereo unspecified)	-19%	-15%	?	-11	13µM*
COc1ccc(C2=C(C)C(=O)N(Cc3ccc(C(=O)Nc4cccc(F)c4)cc3)S2(=O)=O)cc1	.	.	21µM*	.	23µM*
O=C(Nc1ccc2nc(SCC(=O)N3CCc4ccccc43)sc2c1)c1ccc(F)cc1	.	.	10µM*	.	8.2µM*
CCCCN1C(=O)C(NC(=O)c2ccc(C(C)(C)C)cc2)(C(F)(F)F)C(C(=O)OC)=C1C (stereo unspecified)	.	.	?	.	23µM*
CCCCCCN1C[C@H](O)[C@@H](n2cc(-c3ccc(F)cc3)nn2)C[C@@H]1c1ccc(Cl)cc1	2%	-3%	?	-27	18µM*
C=CCn1c(SCC(=O)NCCCC)nc2scc(-c3ccco3)c2c1=O	-14%	-12%	?	-68*	?
Cc1cc(/C=N/n2cnnc2)c(C)n1-c1ccc(OCc2ccccc2F)cc1	?	?	21µM*	-85*	13µM*
COc1ccccc1/C=C(\C#N)c1nc(-c2cc3ccccc3oc2=O)cs1	.	.	-15%	.	-18%
